According to PubChem BioAssay (NCATS):
Inconclusive results are not listed. Activity calls are given as the source filed them. Unless noted, calls follow the shape of the dose curve; as a rule, active = well fitted inhibition curve with a large enough effect; inconclusive = small, poorly fitted or top-dose-only effect; inactive = no such curve, though single readings can be large or run the other way.

Test: High-throughput drug toxicity screening in the BPDCN cell line Gen2.2 (AID 1224824; call rule not given here;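 also: cells exposed to compounds for 48 h before reading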)
Conditions: Gen2.2 BPDCN cells; at 45.8 µM (top of the series)
Outline: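 Seed 500 exponentially growing Gen2.2 cells/well; add compounds by pin tool; incubate 48 h, 37 °C, 5% CO2; add CellTiter-Glo, 15 min RT; read luminescence. % activity vs DMSO (100%) and bortezomib (0%).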

Structure (SMILES) | cell viability, % of control (lower = more cytotoxic)
CC(C)(C)[C@]1(O)C[C@@H]2OC(=O)C[C@@]23C(=O)O[C@@H]2OC(=O)[C@H](O)C213 (some centres not stated) | 106%
O=C(Nc1ccncc1)C(=O)c1cn(Cc2ccc(Cl)cc2)c2ccccc12 | 73.9%
NC1=NC(=O)N2CC12 (configuration not stated) | 8.27%
CC[C@@H]1[C@@H](C)O[C@@](O)([C@@H](C)[C@H](O)[C@H](C)[C@H]2OC(=O)C=CC=C[C@@H](C)[C@@H]([C@@H](C)[C@@H](O)[C@H](C)[C@@]3(O)C[C@H](O[C@H]4C[C@H](O)[C@H](O)[C@H](C)O4)[C@H](CC)[C@@H](C)O3)OC(=O)C=CC=C[C@@H]2C)C[C@H]1O[C@H]1C[C@H](O)[C@H](O)[C@H](C)O1 | 11.5%
CN1[C@H]2CC(O)C[C@H]1[C@H]1O[C@H]12 (some centres not stated) | 21.9%
O=S(=O)(CC1CS1)c1ccc(Oc2ccccc2)cc1 (configuration not stated) | 3.87%
CC(C)[C@H]1C(=O)N[C@H](CO)Cc2c[nH]c3cccc(c23)N1C | 391%
COc1cccc2c1[C@]13CCN(CC4CC4)[C@H](C2)[C@]1(OC)CCC(=O)C3 | 99.3%
CN1CCN(c2ccc([N+](=O)[O-])c3no[n+]([O-])c23)CC1 | 4.61%
C[C@]12Cc3cn[nH]c3C[C@@H]1CC[C@@H]1[C@H]2CC[C@@]2(C)[C@H]1CC[C@]2(C)O | 133%
CCOC(=O)c1cncn1[C@H](C)c1ccccc1 | 124%
O=C1CCC[C@@H]2[C@H]3CCCN4CCC[C@@H](CN12)[C@@H]34 | 219%

Test: High-throughput drug toxicity screening in the BPDCN cell line Cal-1 (AID 1224825; call rule not given here)
Conditions: Cal-1 BPDCN cell viability, qHTS; at 45.8 µM (top of the series)
Outline: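 500 Cal-1 cells/well, RPMI + glutamine + 10% FBS (phenol red-free); cpd added by pin tool; 48 h, 37C, 5% CO2; CTG 15 min RT, lumi read. Normalised: DMSO 100%, bortezomib 9.2 uM 0%.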

Structure (SMILES) | viability (% of control)
CC(C)(C)[C@]1(O)C[C@@H]2OC(=O)C[C@@]23C(=O)O[C@@H]2OC(=O)[C@H](O)C213 (some centres not stated) | 124%
O=C(Nc1ccncc1)C(=O)c1cn(Cc2ccc(Cl)cc2)c2ccccc12 | 16.2%
NC1=NC(=O)N2CC12 (configuration not stated) | 7.57%
CC[C@@H]1[C@@H](C)O[C@@](O)([C@@H](C)[C@H](O)[C@H](C)[C@H]2OC(=O)C=CC=C[C@@H](C)[C@@H]([C@@H](C)[C@@H](O)[C@H](C)[C@@]3(O)C[C@H](O[C@H]4C[C@H](O)[C@H](O)[C@H](C)O4)[C@H](CC)[C@@H](C)O3)OC(=O)C=CC=C[C@@H]2C)C[C@H]1O[C@H]1C[C@H](O)[C@H](O)[C@H](C)O1 | 3.46%
CN1[C@H]2CC(O)C[C@H]1[C@H]1O[C@H]12 (some centres not stated) | 52.9%
O=S(=O)(CC1CS1)c1ccc(Oc2ccccc2)cc1 (configuration not stated) | 3.02%
CC(C)[C@H]1C(=O)N[C@H](CO)Cc2c[nH]c3cccc(c23)N1C | 82.8%
COc1cccc2c1[C@]13CCN(CC4CC4)[C@H](C2)[C@]1(OC)CCC(=O)C3 | 111%
CN1CCN(c2ccc([N+](=O)[O-])c3no[n+]([O-])c23)CC1 | 4.53%
C[C@]12Cc3cn[nH]c3C[C@@H]1CC[C@@H]1[C@H]2CC[C@@]2(C)[C@H]1CC[C@]2(C)O | 111%
CCOC(=O)c1cncn1[C@H](C)c1ccccc1 | 105%
O=C1CCC[C@@H]2[C@H]3CCCN4CCC[C@@H](CN12)[C@@H]34 | 120%

Test: qHTS assay for measurement of the activity of small molecule inhibitors on Zika virus induced Caspase-3 activity in human iPSC derived neural progenitor cells (hNPCs) (AID 1224857); also: nearly all actives have a fitted effect of over 65% in size; also: potency is read from the fitted curve at half-maximal effect; as to activity change, negative = inhibition: % of control where 0% means no effect
Conditions: hNPCs ZIKV-induced caspase-3/7, Caspase-Glo luminescence, 6 h; series mostly up to 45.7 µM; activity change, negative = inhibition: at the top concentration
Outline: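 hNPCs seeded 350 cells/well, cultured 16–20 h; compounds added 1 h before ZIKV (2 FFU/cell), 37 C 6 h. Caspase-Glo 3/7 luminescence after 30 min RT; % inhibition from induction scaled to uninfected (0%) and infected (100%) wells.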

Structure (SMILES) | Potency | activity change, negative = inhibition
Nc1ccc(N=Nc2ccccc2)cc1 | 28.2 µM (active) | 
CN[C@@H]1C[C@@H](c2ccc(Cl)c(Cl)c2)c2ccccc21 |  | 7.2% (inactive)
Nc1ccc([N+](=O)[O-])cc1 |  | 1.96% [at 92.8 µM] (inactive)
Clc1ccc(C(c2ccc(Cl)cc2)n2cc[n+](CC(OCc3ccc(Cl)cc3Cl)c3ccc(Cl)cc3Cl)c2)cc1 (configuration not stated) | inactive | 
CCCN(CCC)[C@@H]1CCc2ccc(O)cc2C1 |  | -6.74% (inactive)
NCCc1c[nH]c2ccccc12 |  | 2.32% (inactive)
CCCCCCCCCCCCCCCC[N+](C)(C)C |  | 35.6% (inactive)
O=C(Nc1ccccc1-c1ccc(Cl)cc1)c1cccnc1Cl |  | 11.3% [at 92.8 µM] (inactive)
CC1=C(C(=O)O)N2C(=O)[C@@H](N)[C@H]2SC1 |  | -0.083% [at 20.5 µM] (inactive)
C[N+](C)(C)CC(=O)O | inactive | 
CS(=O)(=O)c1ccc(C(=O)C2C(=O)CCCC2=O)c([N+](=O)[O-])c1 |  | -1.57% [at 92.8 µM] (inactive)
CC[C@@H]1C(=O)OC[C@@H]1Cc1cncn1C | inactive | 
CCCN(CCC)c1c([N+](=O)[O-])cc(S(N)(=O)=O)cc1[N+](=O)[O-] |  | -28.4% [at 92.8 µM] (inactive)
CCCN1CCC[C@H](c2cccc(O)c2)C1 |  | 2.79% (inactive)
CCCCC(CC)COC(=O)c1ccccc1C(=O)OCC(CC)CCCC (configuration not stated) |  | 30.3% [at 92.8 µM] (inactive)
CCOP(=O)(NC(C)C)Oc1ccc(SC)c(C)c1 (configuration not stated) |  | -10.1% [at 92.8 µM] (inactive)
Cc1cc(O)ccc1Cl |  | -7.15% (inactive)
NC1CCc2cc(O)c(O)cc2C1 (configuration not stated) |  | 21.2% (inactive)
OCCCBr |  | 18.2% [at 92.8 µM] (inactive)
COC(C)(C)CCCC(C)C/C=C/C(C)=C/C(=O)OC(C)C (configuration not stated) |  | -3.17% (inactive)
C[N+]1(C)C2CC(OC(=O)[C@H](CO)c3ccccc3)CC1C1OC12 (some centres not stated) | inactive | 
Oc1ccc2c3c1O[C@H]1[C@@H](O)C=C[C@H]4[C@@H](C2)NCC[C@@]341 |  | -2.54% [at 92.8 µM] (inactive)
Nc1ccc(Cl)cc1N |  | -0.875% [at 92.8 µM] (inactive)
O=[N+]([O-])/N=C1\NCCN1Cc1ccc(Cl)nc1 |  | 2.56% (inactive)
CN1C2CCC1CC(OC(=O)c1cc(Cl)cc(Cl)c1)C2 (configuration not stated) |  | 11.6% (inactive)
C[C@@H]1O[C@H](C[N+](C)(C)C)C[C@H]1O |  | -0.688% (inactive)
ClC1=C(Cl)[C@]2(Cl)[C@@H]3[C@@H]4C[C@@H]([C@H]5O[C@@H]45)[C@@H]3[C@@]1(Cl)C2(Cl)Cl |  | 153% [at 92.8 µM] (inactive)
CC(=O)[O][Hg][c]1ccccc1 |  | -13.3% (inactive)
